# From PubChem BioAssay
# RecA splice inh: Mtb RecA intein splicing inhibition. P9WHJ3. cell-free RecA intein splicing, fluorescence. inhibition, % (concentration not given with the values). 0.75% of 290,000 active; in the data active = inhibition above about 30%; inconclusive = no clear call, values can overlap the other calls;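 also: 0% = vehicle wells and 100% = reference inhibitor control wells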
# Rv3671c inh: Rv3671c (M. tuberculosis) protease inhibition; 0.048% of 320,000 active; P9WHR9; inhibition, % at 5.96 µM; in the data active = inhibition above about 38%;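 also: extracellular domain of Rv3671c used as enzyme; 0% = enzyme with DMSO and 100% = no enzyme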
# Target sequence (P9WHR9 whole entry, looked up, the tested form may be a part): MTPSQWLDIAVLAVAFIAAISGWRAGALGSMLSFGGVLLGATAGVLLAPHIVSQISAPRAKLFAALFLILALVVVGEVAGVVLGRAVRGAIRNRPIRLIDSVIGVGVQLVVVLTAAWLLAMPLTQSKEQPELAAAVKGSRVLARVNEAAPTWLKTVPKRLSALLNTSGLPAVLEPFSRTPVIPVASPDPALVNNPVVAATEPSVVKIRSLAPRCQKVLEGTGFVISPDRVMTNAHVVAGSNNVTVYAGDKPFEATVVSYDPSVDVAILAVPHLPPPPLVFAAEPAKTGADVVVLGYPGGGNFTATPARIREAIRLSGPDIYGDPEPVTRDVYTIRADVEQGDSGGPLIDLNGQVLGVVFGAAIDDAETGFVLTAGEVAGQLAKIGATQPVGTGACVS
# FadD28 binding: blocks FadD28 binding to the bisubstrate probe | inhibition, % at 12.5 µM | 0.22% of 360,000 active | fluorescence polarization; in the data active = inhibition above about 8.5%, passing the limit was not always enough; inconclusive = no clear call, values can overlap the other calls
# UGM FP inh: Mtb UDP-galactopyranose mutase inhibition; P9WIQ1; purified UGM, fluorescence polarization probe displacement; inhibition, % at 10 µM; 0.06% of 320,000 active; AID 504406; in the data active = inhibition above about 10%, passing the limit was not always enough; inconclusive = no clear call, values can overlap the other calls
# Mtb hypoxia inh: inhibitors of hypoxia-regulated fluorescent reporter in Mycobacterium tuberculosis. M. tuberculosis hypoxia-regulated fluorescent reporter, fluorescence. fluorescence inhibition, % (no concentration beside the values). 0.1% of 300,000 active. AID 1159583; in the data active = fluorescence inhibition mostly above about 23%, no sharp cut-off; inactive = mostly below about 17%
# Active calls of the source: *; ? = inconclusive; . = no result given. Compounds with a hit are over-represented: about 0.92% of the library has one in this group of screens.
SMILES,RecA splice inh,Rv3671c inh,FadD28 binding,UGM FP inh,Mtb hypoxia inh
COc1c(C=NNC(=O)c2ccccc2O)c(CCN(C)C(C)=O)cc2c1OCO2,.,.,.,.,3.5
O=C(Nc1cccc(O)c1)c1cccc(NC(=O)c2cccs2)c1,0.3,-17.6,-7.7,-0.6,54.1*
CC1=CC2(O)OCCN(CCO)C2=CC1=O (stereo not given),65.7*,-4.1,0.5,-0.3,5.5
CCCCCCc1cc2cc(S(=O)(=O)c3ccc(Cl)cc3)c(=O)oc2cc1O,-31.4,-2.1,-0.4,-0.3,.
COc1cccc2c(=O)cn[nH]c12,-5.9,-9.1,-1.0,11.1*,-8.0
Oc1cc(O)c2c(c1)O[C@H](c1ccc(O)c(O)c1)[C@@H](O)C2,59.2*,-1.0,-0.5,0.2,.
CC(=NOCON=C(C)c1ccc(F)cc1)c1ccc(F)cc1,.,.,.,.,7.9
CCOc1ccc2oc(C(=O)OCC(=O)NCc3ccc(OC)cc3)c(C)c2c1,.,-25.4,-3.2,1.2,32.4*
Cc1ccccc1OCC(=O)NN=C1CC(=O)CC(C)(C)C1,.,.,.,.,4.5
COc1ccc2c(c1)C(=NOC(=O)c1cccs1)CCC2,.,.,.,.,7.9
CC1=NN(c2nc(-c3ccc(F)cc3)cs2)C(=O)C1,-3.3,3.1,18.1*,1.4,11.0
CC(=O)C1=C(O)C(=O)N(CCc2ccccc2)C1c1ccccc1[N+](=O)[O-] (stereo not given),-1.8,-21.5,1.2,2.0,0.8
S=c1nc[nH]c2c1sc1nc(-c3ccccc3)c3c(c12)CCCC3,5.8,8.5,15.2*,-1.3,14.2
O=C(O)Cc1ccc(N=Nc2c(O)c(C(=O)O)cc3ccccc23)cc1,-1.8,-21.2,13.6*,-0.6,24.5
COc1ccc(C(C(=O)NC2CCCCC2)N(C(=O)CCl)c2ccc(C)cc2)cc1 (stereo not given),-2.9,-0.5,-0.5,2.7,1.7
COC(=O)CCCC=C1SCC(NC(=O)c2ccccc2)C1=NO (stereo not given),.,.,.,.,-3.2
COc1ccc(S(=O)(=O)/N=C2/NC(=O)/C(=C/c3ccco3)S2)cc1,-0.1,2.8,20.1*,2.9,3.1
COc1ccc(C2CC=C(C(=O)O)C(c3ccc(Cl)cc3)N2S(=O)(=O)c2ccc(C)cc2)cc1OC (stereo not given),.,.,.,.,-0.5
CCCCCCCC(=O)OCC(O)CO (stereo not given),-0.1,-1.9,-2.8,-0.7,.
O=C(O)CSC(C(=O)Nc1ccc(C(F)(F)F)cc1)c1ccccc1 (stereo not given),0.2,-6.7,10.0*,-0.3,7.1
CN1C(=O)C(Cc2ccc3c(c2)OCO3)C(=O)N(C)C1=O,30.5*,-7.8,.,-0.4,.
CC1(C)CC(=O)C2=C(C1)OC(N)=C(C#N)C2c1cccc(OC(=O)c2ccco2)c1 (stereo not given),-2.3,12.1,-1.8,4.4,6.1
COc1ccc(NS(=O)(=O)c2ccc(N3CCOCC3)c(N)c2)cc1,.,-6.6,-3.1,-1.6,28.5*
CCCC(=O)Nc1ccc(Cc2ccc(NC(=O)CCC)c(C(=O)O)c2)cc1C(=O)O,-4.7,-5.3,-2.4,11.3*,1.3
CC(C)Cn1c(=O)c(C(=O)Nc2ccncc2)c(O)c2ccccc21,-0.7,-0.1,0.9,0.8,42.1*
SMILES,RecA splice inh,Rv3671c inh,FadD28 binding,UGM FP inh,Mtb hypoxia inh
CCOC(=O)CSc1nc2sc3c(c2c(=O)n1-c1ccc(OCC)cc1)CCN(C)C3,14.6,-3.9,-2.3,0.2,14.4
Cc1ccc(N2C(=O)C(Cl)=C(NCCO)C2=O)c(C)c1,32.8*,2.7,-0.7,-2.3,1.0
Cc1ccc(C[n+]2ccccc2)cc1,1.6,-8.8,0.0,2.0,1.4
NC(=O)C[n+]1ccc(C=NO)cc1,.,.,.,.,15.3
CCCCCCCCCCCCCCC(O)C[N+](C)(CCO)CCO (stereo not given),.,.,16.8*,.,.
O=C(/C=C/c1cn(CC(O)CN2CCCCC2)c2ccccc12)c1ccccc1 (stereo not given),1.2,.,-1.6,.,32.6*
O=S(=O)(O)c1cc(Cl)cc(N=Nc2ccc(O)cc2O)c1O,.,.,34.4*,.,.
COc1ccc(C=NNC(=O)c2ccn[nH]2)cc1Cn1nc(C)c([N+](=O)[O-])c1C,.,.,.,.,5.7
O=C(c1ccco1)N1CCN(c2nc(C3CC3)nc3sc4c(c23)CCCC4)CC1,38.1*,-2.3,-4.1,-0.9,3.9
Clc1ccc(CO/N=C(\Cn2ccnc2)c2ccc(Cl)cc2Cl)c(Cl)c1,32.0*,4.8,.,3.2,.
CC(=O)Nc1c(Br)cc2c(c1Br)C(=O)c1ccccc1-2,.,.,-4.9,.,.
COc1ccc(CCNC(=O)c2ccccc2)cc1,1.0,-7.8,-1.1,5.8,.
C#CCOCCOCCOCCNc1nc(N2CCOCC2)nc(N2CCN(C(=O)C(CCCCN)n3cc(C(N)CC(C)C)nn3)CC2)n1 (stereo not given),.,.,.,.,7.5
COc1ccc(COC(=O)N/N=C(\C)CC(=O)Nc2ccc(Cl)cn2)cc1,45.3*,11.6,-2.4,-1.0,.
Cc1sc2ncnc(SCC(=O)N3c4ccccc4Sc4ccc(Cl)cc43)c2c1C,1.0,11.0,-2.2,4.9,-5.8
C=CCOc1ccc(/C=C2\SC(=S)N(NS(=O)(=O)c3ccccc3)C2=O)cc1,12.5,-4.1,12.0*,1.2,9.4
CC1(C)c2[nH]c3ccccc3c2CC2C(=O)N(Cc3ccco3)C(=O)N21 (stereo not given),.,.,.,.,-2.7
CCN(CC)c1ccc2cc(-c3nc4ccccc4[nH]3)c(=O)oc2c1,.,-3.2,0.2,30.8*,-39.6
COC(=O)Cc1[nH]nc2c1C(c1cccc(OC)c1OC)C(C#N)=C(N)O2 (stereo not given),.,6.4,2.8,2.4,5.4
CC(=O)Nc1ccc(C=NNc2ccc([N+](=O)[O-])cc2S(=O)(=O)Nc2ccccc2C(=O)O)cc1,.,-6.2,-10.2,1.2,9.8
C#CCOCCOCCOCCNc1nc(N2CCN(C(=O)CCCCCCCCCCNC(=O)[C@@H](CCSC)n3cc(CCO)nn3)CC2)nc(N2CCN(C(=O)CCCCCCCCCCNC(=O)[C@H]([C@@H](C)CC)n3cc(CCCCN=C(N)N)nn3)CC2)n1,.,-19.4,11.3*,-1.0,.
Cc1ccc(C=Nn2c(-c3ccccc3)n[nH]c2=S)cc1,.,.,.,.,4.8
O=C1C2ON(c3ccccc3)C(c3ccncc3)C2C(=O)N1c1ccc(Br)cc1 (stereo not given),0.8,-7.2,-1.6,1.6,8.7
CCCNC(=O)C=Cc1ccc(S(=O)(=O)Nc2ccccc2OC)cc1,.,.,.,.,-0.2
Cn1cccc1C=NNC(=O)CSc1nc2ccccc2[nH]1,.,.,.,.,15.1
SMILES,RecA splice inh,Rv3671c inh,FadD28 binding,UGM FP inh,Mtb hypoxia inh
O=C(COC(=O)Cc1ccc(Cl)cc1)NCc1cccs1,.,5.8,-2.9,-0.5,28.6*
COCC(=O)Nc1c(C(=O)Nc2ccc3c(c2)OCO3)oc2ccccc12,-15.6,-11.1,-2.3,0.9,-3.7
O=C1c2cccc3c(N4CCCCC4)ccc(c23)C(=O)N1CCO,-29.0,-3.5,-0.6,30.3*,1.6
Cc1nc(N)sc1-c1csc(Nc2cccc(C(=O)O)c2)n1,-1.9,.,23.3*,-0.3,9.4
CCc1ccc(C(C)=NNc2ccc([N+](=O)[O-])cc2)cc1,.,.,.,.,6.0
CCN1CCN(Cc2ccc(NC(=O)c3cc(NC(=O)c4cc(C)on4)cc(OC)c3)cc2C(F)(F)F)CC1,2.2,-8.4,-14.8,-1.3,.
